Reference: PubChem BioAssay (Tox21)
Results filed as inconclusive are left out. Activity calls are given as the source filed them. Unless noted, the call rests on the fitted dose curve; in most records, active means well fitted curve in the direction sought with a large enough effect in the repeat runs; inconclusive means weak or mixed curves; inactive means no such curve, though single readings can be large; an effect the other way counts as inactive or inconclusive.

How the values were obtained:
[1] = qHTS assay to identify small molecule agonists of the hypoxia (HIF-1) signaling pathway - cell viability counter screen (AID 1224844; calls by dose curve; further: nearly all actives have a fitted effect of over 50% in size; further: potency means the concentration at half of the fitted maximal effect)
How it was run: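 CellTiter-Glo luminescence read-out, 30 min RT, taken in the same wells as the beta-lactamase HRE reporter assay; HRE-bla ME-180 cells, 0.5% dialyzed FBS, 17 hr compound treatment at 37C, 5% CO2.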

[2] = qHTS assay to identify small molecule antagonists of the estrogen related receptor (ERR) signaling pathway from Tox21 library (AID 1224848); further: nearly all actives have a fitted effect of over 50% in size; further: potency means the concentration at half of the fitted maximal effect
How it was run: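 Quantitative high-throughput format: ERR reporter cells (2,000/well) pre-incubated 6 h, treated 18 h at 37 C with compounds in DMSO alongside positive and negative controls, then read by ONE-Glo luminescence.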

[3] = qHTS assay to identify small molecule agonists of the estrogen related receptor (ERR) signaling pathway from Tox21 library (AID 1224849; calls by dose curve; further: nearly all actives have a fitted effect of over 15% in size); conditions: ERR reporter cell line, ONE-Glo luciferase, 18 h; at 92.4 µM (top of the series) unless noted
How it was run: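 Luminescence readout (ONE-Glo, 30 min RT) after 18 h compound exposure at 37 C of NTP-supplied ERR reporter cells; cells were plated 6 h before compound addition by pin tool.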

[4] = qHTS RealTime-Glo MT Cell Viability Assay in HepG2 cells - 24 hour (AID 1224867); further: nearly all actives have a fitted effect of over 50% in size; further: potency means the concentration at half of the fitted maximal effect
How it was run: (§1)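 HepG2 cells were seeded at 600 cells/well together with NanoLuc luciferase and a cell-permeant prosubstrate, preincubated 5 h at 37 C/5% CO2, then pin-dosed with compounds in DMSO. Nonlytic luminescence from viable cells was read at each time point.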

[5] = A CellTox Green Cytotoxicity Assay to monitor cytotoxicity in HEK293 cells - 0 hour (AID 1224869); further: nearly all actives have a fitted effect of over 50% in size; further: potency means the concentration at half of the fitted maximal effect
How it was run: (§2)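 Read-out: fluorescence of a cell-impermeant cyanine dye staining DNA of dead cells, proportional to cytotoxicity. HEK293, 600 cells/well with reagent, compound (23 nL DMSO) added after 5 h; reads at 0, 8, 16, 24, 32, 40 h.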

[6] = qHTS RealTime-Glo MT Cell Viability Assay in HepG2 cells - 40 hour (AID 1224870); further: nearly all actives have a fitted effect of over 50% in size; further: potency means the concentration at half of the fitted maximal effect
How it was run: (§3)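 HepG2 cells (600/well) mixed with RealTime-Glo MT reagent, settled 5 h at 37 C/5% CO2 before compound addition. Nonlytic NanoLuc luminescence from viable-cell prosubstrate reduction read repeatedly during 40 h treatment at 37 C.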

[7] = A CellTox Green Cytotoxicity Assay to monitor cytotoxicity in HEK293 cells - 40 hour (AID 1224871); further: nearly all actives have a fitted effect of over 45% in size; further: potency means the concentration at half of the fitted maximal effect
How it was run: as §2

[8] = qHTS RealTime-Glo MT Cell Viability Assay in HepG2 cells - 8 hour (AID 1224873); further: nearly all actives have a fitted effect of over 55% in size; further: potency means the concentration at half of the fitted maximal effect
How it was run: as §3

[9] = A CellTox Green Cytotoxicity Assay to monitor cytotoxicity in HEK293 cells - 24 hour (AID 1224875); further: nearly all actives have a fitted effect of over 45% in size; further: potency means the concentration at half of the fitted maximal effect
How it was run: as §2

[10] = A CellTox Green Cytotoxicity Assay to monitor cytotoxicity in HepG2 cells - 24 hour (AID 1224878); further: nearly all actives have a fitted effect of over 45% in size; further: potency means the concentration at half of the fitted maximal effect
How it was run: (§4)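 HepG2, 600 cells/well premixed w/ CellTox Green; 5 h settle, 37 C/5% CO2; pintool cpd add (DMSO); 37 C, 40 h; fluorescence read at 0, 8, 16, 24, 32, 40 h.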

[11] = qHTS RealTime-Glo MT Cell Viability Assay in HEK293 cells - 0 hour (AID 1224880); further: top concentration of the series differs between compounds; nearly all actives have a fitted effect of over 45% in size
How it was run: (§5)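 Luminescence readout at each listed time point; HEK293, 600 cells/well, RealTime-Glo MT reagent added with cells; compounds pinned (23 nL in DMSO) after 5 h at 37 C; continuous culture at 37 C.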

[12] = qHTS RealTime-Glo MT Cell Viability Assay in HEK293 cells - 32 hour (AID 1224868); further: nearly all actives have a fitted effect of over 50% in size; further: potency means the concentration at half of the fitted maximal effect
How it was run: (§6)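 HEK293 cells were seeded at 600 cells/well together with NanoLuc luciferase and cell-permeant prosubstrate, preincubated 5 h at 37 C/5% CO2, then given compound in DMSO by pintool. Luminescence from viable-cell prosubstrate reduction was read repeatedly over 40 h.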

[13] = qHTS RealTime-Glo MT Cell Viability Assay in HEK293 cells - 16 hour (AID 1224872); further: nearly all actives have a fitted effect of over 50% in size; further: potency means the concentration at half of the fitted maximal effect; on activity change, negative = cytotoxicity: top concentration of the series differs between compounds
How it was run: as §6

[14] = qHTS RealTime-Glo MT Cell Viability Assay in HEK293 cells - 40 hour (AID 1224874); conditions: RealTime-Glo luminescence; max response: active compounds read low; further: nearly all actives have a fitted effect of over 50% in size; further: potency means the concentration at half of the fitted maximal effect
How it was run: as §5

[15] = A CellTox Green Cytotoxicity Assay to monitor cytotoxicity in HepG2 cells - 16 hour (AID 1224876); further: nearly all actives have a fitted effect of over 45% in size; further: potency means the concentration at half of the fitted maximal effect
How it was run: as §4

[16] = qHTS RealTime-Glo MT Cell Viability Assay in HepG2 cells - 32 hour (AID 1224877); further: nearly all actives have a fitted effect of over 55% in size; further: potency means the concentration at half of the fitted maximal effect
How it was run: as §1

[17] = qHTS assay to identify small molecule agonists of H2AX (AID 1224845; active means well fitted activation curve with a large enough effect in the signal ratio in the repeat runs, not every such curve was filed as active; the % refers to the signal ratio; further: potency means the concentration at half of the fitted maximal effect)
How it was run: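 Wild-type CHO-K1 cells, plated overnight, exposed 3hr at 37C to 15 concentrations (0.76% DMSO final). Lysed, then HTRF anti-pH2AX (S139) cryptate and anti-H2AX-d2 antibodies, 24 hr room temperature; 665/620 nm emission read.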

[18] = qHTS assay to identify small molecule agonists of H2AX - cell viability counter screen (AID 1224847; calls by dose curve; further: nearly all actives have a fitted effect of over 30% in size; further: potency means the concentration at half of the fitted maximal effect; on activity change, negative = cytotoxicity: top concentration of the series differs between compounds)
How it was run: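 Counter-screen for viability: CellTiter-Glo ATP luminescence read after 3 h compound treatment (15-point titration, 0.76% DMSO final) of CHO-K1 cells at 37C, with 30 min room-temperature reagent incubation.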

[19] = A CellTox Green Cytotoxicity Assay to monitor cytotoxicity in HepG2 cells - 40 hour (AID 1224879); further: nearly all actives have a fitted effect of over 40% in size; further: potency means the concentration at half of the fitted maximal effect
How it was run: as §4

[20] = qHTS assay to identify small molecule agonists of the hypoxia (HIF-1) signaling pathway (AID 1224846; active means well fitted activation curve with a large enough effect in the signal ratio in the repeat runs, not every such curve was filed as active; the % refers to the signal ratio)
How it was run: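 Beta-lactamase FRET read-out (CCF4-AM substrate) from ME-180 cells carrying an HRE-driven bla reporter, after 17 hrs compound exposure at 37C/5% CO2. Cells were seeded at 2,000 per well in 0.5% dialyzed FBS medium and preincubated 5 hrs.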
On the % scale 0 is the no-effect control and ±100 the full control effect.

CCCCCOc1ccccc1/C(=C\SC)n1ccnc1
active: Potency [1] 21.3 µM | Potency [2] 21.1 µM
inactive: activity change, positive = activation [3] -47.2% [at 42.5 µM] | Potency [4] | Potency [5] | Potency [6] | Potency [7] | Potency [8] | Potency [9] | Potency [10] | Potency [11]

Oc1ccc(N=Nc2ccccc2)cc1
active: Potency [12] 19.8 µM | Potency [13] 15.7 µM | Potency [14] 22.2 µM
inactive: Potency [1] | Potency [4] | Potency [5] | Potency [6] | Potency [8] | Potency [15] | Potency [16] | Potency [11]

CC[C@@]1(O)C(=O)OCc2c1cc1n(c2=O)Cc2cc3c(CN(C)C)c(O)ccc3nc2-1
inactive: Potency [18] | Potency [8] | Potency [11]
active: Potency [17] 1.39 µM | Potency [2] 1.19 µM | Potency [12] 0.0674 µM | Potency [5] 23.9 µM | Potency [6] 5.35 µM | Potency [7] 21.3 µM | Potency [14] 0.0756 µM | Potency [9] 23.9 µM | Potency [15] 21.3 µM | Potency [10] 10.7 µM | Potency [19] 7.56 µM

N=C1N=C(N)c2ccccc21
inactive: Potency [7] | Potency [8] | Potency [9] | Potency [15] | Potency [11]
active: Potency [1] 21.9 µM | Potency [12] 24.5 µM | Potency [14] 24.5 µM | Potency [19] 43.6 µM

O=CC=C(c1ccccc1)c1ccccc1
inactive: Potency [1] | Potency [4] | Potency [5] | Potency [6] | Potency [8] | Potency [15] | Potency [16] | Potency [10] | Potency [19] | Potency [11]
active: Potency [12] 17.5 µM | Potency [14] 17.5 µM

CCCCC(CC)COC(=O)c1ccccc1C(=O)O (centres undefined)
inactive: Potency [17] | Potency [20] | Potency [18] | activity change, positive = activation [3] -12.5% | Potency [4] | Potency [5] | Potency [6] | Potency [7] | Potency [13] | Potency [8] | Potency [9] | Potency [15] | Potency [16] | Potency [10] | Potency [19] | Potency [11]

COc1cc(-c2nc(NC(=O)c3cc4cc(C)cc(C)c4n3CC(=O)O)sc2CCC2CCCCC2)c(OC)cc1Cl
inactive: activity change, positive = activation [3] -61.8% | Potency [5] | Potency [9] | Potency [11]
active: Potency [1] 25.2 µM | Potency [2] 31.5 µM | Potency [4] 40 µM | Potency [12] 25.2 µM | Potency [6] 40 µM | Potency [14] 22.5 µM | Potency [19] 44.9 µM

Cc1ccc(-n2nc(C(C)(C)C)cc2NC(=O)Nc2ccc(OCCN3CCOCC3)c3ccccc23)cc1
inactive: Potency [20] | Potency [18] | activity change, positive = activation [3] -18.8% [at 42.5 µM] | Potency [4] | Potency [5] | Potency [6] | Potency [7] | Potency [8] | Potency [9] | Potency [16] | Potency [10] | Potency [19] | Potency [11]
active: Potency [17] 49.2 µM

CNCc1cc(F)ccc1Oc1ccc(Cl)c(Cl)c1
inactive: Potency [17] | activity change, positive = activation [3] -40.3% | Potency [5]
active: Potency [18] 45 µM | Potency [2] 48.6 µM | Potency [4] 49 µM | Potency [12] 43.6 µM | Potency [7] 49 µM | Potency [14] 43.6 µM | Potency [9] 49 µM | Potency [15] 54.9 µM | Potency [16] 54.9 µM | Potency [10] 49 µM | Potency [19] 49 µM

[O-][n+]1ccccc1SSc1cccc[n+]1[O-]
active: Potency [1] 0.117 µM | Potency [2] 0.259 µM | Potency [4] 0.208 µM | Potency [12] 1.31 µM | Potency [6] 0.165 µM | Potency [7] 1.31 µM | Potency [13] 1.31 µM | Potency [14] 1.17 µM | Potency [9] 4.65 µM | Potency [15] 9.28 µM | Potency [16] 0.165 µM | Potency [19] 0.329 µM
inactive: activity change, negative = cytotoxicity [11] -7.04% [at 15.8 µM]

COCCCC/C(=N\OCCN)c1ccc(C(F)(F)F)cc1
active: Potency [19] 26.8 µM
inactive: Potency [17] | Potency [20] | Potency [18] | Potency [2] | activity change, positive = activation [3] -2.43% [at 42.5 µM] | Potency [4] | Potency [5] | Potency [6] | Potency [7] | Potency [8] | Potency [9] | Potency [11]

On1ccccc1=S
inactive: activity change, positive = activation [3] -71.1% | Potency [5] | Potency [11]
active: Potency [1] 0.432 µM | Potency [2] 1.21 µM | Potency [4] 0.544 µM | Potency [12] 4.32 µM | Potency [6] 0.485 µM | Potency [7] 1.09 µM | Potency [13] 3.85 µM | Potency [14] 3.85 µM | Potency [15] 1.93 µM | Potency [16] 0.485 µM | Potency [10] 0.432 µM | Potency [19] 0.385 µM

O=C1CCCCCN1SSN1CCCCCC1=O
active: Potency [1] 43.6 µM | Potency [2] 54.5 µM | Potency [7] 49 µM | Potency [19] 54.9 µM
inactive: activity change, positive = activation [3] -43.7% | Potency [12] | Potency [13] | Potency [8] | max response [14] -12.6% | Potency [9] | Potency [15] | Potency [11]

C=CC(=O)OCC(CO)(COCC(COC(=O)C=C)(COC(=O)C=C)COC(=O)C=C)COC(=O)C=C
inactive: Potency [5] | Potency [11]
active: Potency [1] 2.16 µM | Potency [4] 4.31 µM | Potency [6] 4.31 µM | Potency [7] 27.2 µM | Potency [13] 3.05 µM | Potency [8] 3.42 µM | Potency [14] 2.42 µM | Potency [9] 54.3 µM | Potency [16] 3.84 µM | Potency [10] 48.4 µM | Potency [19] 15.3 µM

CCCCN1C(=O)[C@@H]([C@H](O)C2CCCCC2)NC(=O)C12CCN(Cc1ccc(Oc3ccc(C(=O)O)cc3)cc1)CC2
inactive: Potency [17] | Potency [20] | Potency [18] | activity change, positive = activation [3] -19.3% | Potency [4] | Potency [5] | Potency [6] | Potency [7] | Potency [13] | Potency [8] | Potency [9] | Potency [15] | Potency [16] | Potency [10] | Potency [19] | Potency [11]
